# Data: PubChem BioAssay AID1159506 (National Center for Advancing Translational Sciences (NCATS), 2015)
# In all, about 59,000 sequences were measured (the read-out: median about -0.00055, lowest 2% from about -2 on). The entries come from a sample that favours the lowest values as a whole.
# Test: Identification of proteins required for the processing of the EWS-FLI1 nascent transcript;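 note: robust z of luciferase light less the median z of siRNAs with the same seed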
# Conditions: TC32 Ewing sarcoma NR0B1-luc vs CMV-luc (EWS-FLI1 target promoter against control promoter), 48 h; screened at 20 nM (by protocol)
# Method in brief: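 Genome-wide siRNA screen (Ambion v4.1, three siRNAs per gene, 20 nM final, RNAiMax) in Ewing sarcoma TC32 cells carrying NR0B1-promoter or CMV-promoter luciferase; OneGlo luciferase read 48 h post-transfection. Data normalized, z-score-MAD transformed and seed-adjusted.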
row,Sequence,seed-corrected z-score
1,UAUUGAACUUCAAGGGUCG against EFTUD2,-2.91
2,UAGAAUCCCACUGCGAUGC against TTYH3,-0.966
3,AAAGCAAAUAGUAUGGUUC against ATG5,0.522
4,UCAUUAGACAUAACAUUGC against ALG13,0.117
5,UAUUAGGUCUUAUUUAUUC against NXNL2,0.499
6,UAUCUAAUUUUGGAAUCUC against VRK1,-0.281
7,UUGGUAUCGAUUUUCUACC against ATRN,-0.607
8,UACCUUUUAUCCUGGGUUG against LOC285423,-2.09
9,UAUGUAACUGACAAUGACG against ADGRA3,-0.447
10,UCUGUAACAUGCGGAGUUC against M1AP,-0.631
11,AAGGUGUUCACGUAGGCUG against CLN3,-2.78
12,UGACUGUCUUGCGUAUUUC against TTC21A,0.856
13,UGACAUAUGAGUUCGAUGG against ZCCHC17,0.589
14,UGGUUUUGUACACCUGCUG against TNP2,-0.158
15,UCUGUUCAAUACUUAAACC against PRUNE2,-0.544
16,UAGAAUGUCAGUUGGUUCC against MID1IP1,0.366
17,UUCAGUUGAAUUCCAAAGG against ARHGAP28,0.997
18,UUGAUUCUCGGGUCUUUGG against FAM71F2,-12.6
19,UACGAUCAAAGGUUGAUUC against ATF7IP,-4.54
20,AUUCCGACCAUGGUAAAUG against NAAA,0.829
21,UUAGGUCUCUGAAGUUUUC against NUTM2A-AS1,-0.188
22,UUAAUGGUGACCUUGACCU against C19orf47,-0.413
23,UGAGGAACCAGUUCCAAGG against TMEM60,-0.737

row,Sequence,seed-corrected z-score
1,UAUUCCCUAAUAAAGCAGG against ZMYM5,0.289
2,UUUCAGCUUAGGAAAGGCA against KRTDAP,-4.29
3,UAAAUGGCCGUGAUCAAUC against PRDM16,-0.168
4,UUUGGAGCCGAAAGCAUUG against TBX4,-0.381
5,UCUUCUUUAGUCUUCCUGC against STMND1,-1.04
6,AUAUCGAACAGUUUGGUAC against CTDNEP1,0.928
7,AUUCGAACAACAUUUCUUC against ANOS1,-0.592
8,UAAGCUGCGUGUUUUUAUC against TRIM14,-2.45
9,AUAGGGAACAGGAUAGCCC against C1orf74,1.41
10,UGCUGUAUAAUAUCCUUGC against GALNT3,0.503
11,AUAAGAACAACAAAUACAC against C2CD4A,0.789
12,UCAGCUGAUUCAUUAGAGG against TRIM44,-0.356
13,UACAGGGCAAUGAACAGGG against FGR,0.274
14,UUCUUACCAGUGUUGAUGG against KIF11,-2.21
15,AAGUCUGCGAUUAAAGCUG against DTNBP1,-2.27
16,AAAGUUGCUGGUGUGCUCC against NUTM1,-1.38
17,UAUCUUCACUGGGUUCAUG against IRF6,2.07
18,UUCAUAACGAGUUGGAGCC against RPL30,-2.42
19,UUUGCAGGUAGAAUUAAGG against B3GALT5-AS1,-2.65
20,UGAAUAAUGAAGUAUCCUG against AMPH,-0.174
21,UUAUCACCCAUAGGAGCCU against LOC400965,0.18
22,UCUUUGACAAUAUCAACAG against UBE3D,-0.267
23,UCUGUCUCCGCUUGGAGUG against FOS,0.622

row,Sequence,seed-corrected z-score
1,UGCAGUACUGAAGAUAACG against EOGT,-1.09
2,UGUCUUCUCAUGCAGUUUC against ACSF2,-0.5
3,UUCCGGGCAGCAAUAAUGG against PGM5,-0.0662
4,UCAUAGUCGAUCACCACUG against COL23A1,-0.458
5,ACCCUUAUGAAUUACACCC against PSMD1,-4.24
6,UCUCAUACUUCCCAUGCCC against LSP1,-0.209
7,AAAAGACAUACAUGAAGAC against GJB1,-0.779
8,UUUGCAUCGUGGUAUUUCC against CTCFL,0.259
9,UGAGUUUGAACCCAAAAGU against IGFL4,1.44
10,UUAGAGUCCAGAUUCAGGA against ST3GAL3,0.675
11,UACUAGAUGUGGUGCAUCC against RPS6KA3,0.496
12,UGAUGUACUCCACUGAUGC against TFEC,-0.552
13,UUCGAAUAGUAGAAAGUCG against ABCB5,0.0668
14,UUGGUCUGUAGUACUGUUC against SNX27,-2.17
15,UGAGGAUAAAGCGAAGAGC against VARS2,0.0595
16,AACCUGGUAAGUCUCGAUG against PPP2R2B,-0.459
17,UUCUGCUUCUGUAUUAUCC against SAP30BP,-2.11
18,UCUGAUUCCGCUUCUGAGC against SIGLEC10,0.63
19,UACAAGAUUAUAGGCGGUC against TRAPPC11,0.0691
20,UCAUUGAUUAGGUGGAUGC against RRP9,-0.724
21,UCUCGUUUAUCUACAUCUC against AUTS2,0.181
22,UUCUGUAUUCUUCAGCGUG against OR4C16,-0.379
23,UUGUUACUAAGAUCAACAG against PIWIL4,-0.273

row,Sequence,seed-corrected z-score
1,UUUCUGUUCUUACAGGUGG against SRSF5,-1.33
2,UUGCUAAACAGGGCCUUGC against MCRS1,1.49
3,AUGGGUCAGAGAGGCAAGG against EXOSC5,-2.07
4,UUCAAUACCAAAGAUAUUG against BTF3P16,-2.14
5,UUUGAUACAGUAUCUACAG against DVL1,0.326
6,AUAGGUCUGACUCAGCUGC against CCDC155,-2.23
7,UCUCUCAUCAAUAUGCUCU against MTHFD2,0.352
8,UGUACAUAGACGGUGAGGC against CD200,0.299
9,UCUGUUUCAUUUACUUUGC against PRSS44,0.238
10,UCUCUUUAUGCAGCUGACA against LTF,-2.1
11,UUGGUAGAGAGGUAAAAUG against KRTAP4-4,1.06
12,UCACGUACAAGAGCACUCG against GRHL2,0.132
13,AAAGAUACAGGUUAAAGGC against HIST2H2BF,-0.321
14,UUCUGGAGUAGCAAGCUAC against POLR2D,-2.24
15,UCUAUUUUGACCGAGUAUG against CKAP4,0.169
16,UACGAUAUCAGCAUUGCAG against CNOT6,0.29
17,AAAACUACCGUUUGUGCAU against RPS27,0.994
18,AAAGUGGACACCAUAGACC against HGD,0.0682
19,UUUGGAAUCAUCCAGGAAA against C8orf82,0.192
20,UUGUGAACAGUUGAGGUGC against OSBP2,-0.0205
21,UUCCUUCUCGUCGUCGUAG against SERPINH1,-0.218
22,UUCUGUACGCAGGUGAUUG against COL1A1,0.0612
23,UUCUUUAGACUGUCCAGCG against KLHL6,-2.04

row,Sequence,seed-corrected z-score
1,UAUGAGUCCACAAUUGAUC against TMEM19,-11
2,AAGCUUGUAAGUAUAGACG against SF3B3,-2.14
3,UUAUGUAUCAUUGGAACCA against LOC388780,0.0558
4,UAAAGGUCAAGCAGUCAGU against PVRL4,0.651
5,UCAGCAUCAACAUAAUGCG against TAS2R40,-1.07
6,UAAUGAGCAGUGACUCUGG against BTBD11,0.456
7,UACCACAUUACACUCGUCU against NPM3,0.156
8,UUCGAUAUUAGGGUAGCGG against SNRNP200,-1.21
9,UGCUUGUCUCGGUUAAUGC against NCF2,-0.104
10,UUCACGAGUAGAGAUGUGG against ULK4,-0.0896
11,UAGAGUUCCAGCUAGGGUG against CTRL,-0.507
12,UUAUGGGCUCUGAUGACCG against DIP2C,0.0672
13,UAUGCUUUUAGACGAUUGG against ASB14,-0.444
14,UGAAAUGCUAAUGCGUGGG against RBM33,0.224
15,UACACUUGAGUUGACGACC against LOC642335,0.105
16,UCAGCUUCUACUCCGGUCU against DAPP1,-1.25
17,UACAUUGUAGCAGAUGUUG against ACSS2,-0.36
18,UAUGUUGGUGCUCAUACUC against MED11,0.678
19,AACUCUAUUCAUGAGCUCG against ANGPTL5,0.0468
20,AUAUGUUCGACUAUCAUGG against KATNBL1,-3.24
21,UGUCUUCUAAGUAGAGCCU against VIPR2,-2.47
22,UUCUUGAUCUUGGAUCUUU against DLX5,-0.846
23,UCCAUGACGAAGCUGUUCU against SUV39H1,0.0817

row,Sequence,seed-corrected z-score
1,UUCUUUUAUUGCCUCGGGU against KISS1,0.198
2,UGAGGUUAAAGAAGGUGAC against HRH3,-0.214
3,UGUCCUACCACAGUCUUCA against LINC00703,-0.2
4,UGACUAUUAGGUCUUUAGC against BCAT1,-0.111
5,UCCUUUAACAACAAGUUGU against IL10,-0.0724
6,UGAUAGAUGAAUAUCAUCC against KIAA0232,-0.728
7,AAGUUGGUGAUUAAUCUCC against DERL2,-0.311
8,UUAGAAAUGCAAAUAAACU against TMSB15A,0.478
9,UUAGGUAAUACACUAUUUG against THAP2,0.091
10,AAAGAGAUAAUGUUCCUCC against FAM180B,0.869
11,AUCGUGCAAGGUGUUCUCC against BFSP2,0.341
12,AUACUGCCGAUAUAUCAGC against AP4S1,-0.442
13,UUAUGGUCUUGAGGUAAGG against RNF6,0.418
14,AAUAGCUGCAUAACUGUCU against CLTA,-3.36
15,UUCGAUAGUAACAAAGUUC against PCDH9,-2.03
16,UCUGGGUACAAUCUGGUGU against CHCHD10,-2.26
17,UCUCCAUAAACAUACAGGC against LACE1,1.68
18,UAAACUGAAACGGAAAUGC against PTCHD3P1,-0.411
